DUSP3 inh = VHR1 phosphatase inhibitors, primary screen, biochemical, absorbance, uHTS | 0.52% of 290,000 active | recombinant VHR phosphatase, pNPP absorbance | inhibition, % at 13.3 µM; in the data active means inhibition above about 50%
Target sequence (P51452 whole entry, looked up): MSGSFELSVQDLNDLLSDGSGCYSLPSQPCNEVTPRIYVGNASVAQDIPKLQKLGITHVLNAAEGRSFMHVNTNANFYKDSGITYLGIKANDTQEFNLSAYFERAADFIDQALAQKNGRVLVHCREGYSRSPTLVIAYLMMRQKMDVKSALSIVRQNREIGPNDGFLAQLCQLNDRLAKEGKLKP
CCHFV vOTU inh = CCHFV vOTU protease inhibitors, primary screen, biochemical, Pep-AMC substrate, fluorescence. AID 651958, 2012. 0.55% of 370,000 active. inhibition, % at 11.5 µM; in the data active means inhibition above about 30%; further: 0% = vehicle wells with enzyme and 100% = no enzyme wells
FBA Mtb inh = Mtb FBA enzyme inhibitors, primary screen, biochemical, fluorescence, strain H37Rv. inhibition, % at 1 µM. 2.3% of 360,000 active. purified M. tuberculosis FBA, fluorescence read-out. Fructose-bisphosphate aldolase (Mycobacterium tuberculosis (strain ATCC 25618 / H37Rv)), …;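 further: 0% = vehicle and 100% = reference inhibitor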
Target sequence (P9WQA3 whole entry, looked up): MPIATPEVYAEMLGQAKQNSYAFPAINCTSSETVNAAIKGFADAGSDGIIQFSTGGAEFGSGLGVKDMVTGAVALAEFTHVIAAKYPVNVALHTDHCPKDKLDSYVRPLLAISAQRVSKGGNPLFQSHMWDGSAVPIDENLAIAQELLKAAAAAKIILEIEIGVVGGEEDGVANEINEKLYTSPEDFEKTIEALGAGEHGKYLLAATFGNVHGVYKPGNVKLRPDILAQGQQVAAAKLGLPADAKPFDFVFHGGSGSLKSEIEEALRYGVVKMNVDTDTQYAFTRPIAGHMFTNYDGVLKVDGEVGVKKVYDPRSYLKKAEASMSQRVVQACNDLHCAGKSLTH
GDH-TPI counter-1 = GDH-TPI coupling enzyme inhibitors, primary screen, artefact control for M. tuberculosis FBA inhibitor project, biochemical, absorbance, full deck; inhibition, % at 4.8 µM; GDH-TPI coupled enzyme counterscreen, NADH absorbance; AID 588335, 2011; 1.2% of 360,000 active; in the data active means inhibition above about 30%;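 further: 0% = DMSO wells and 100% = wells lacking the enzyme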
RecA intein inh = Mtb RecA intein splicing inhibitors, primary screen, biochemical, fluorescence, HTS. cell-free RecA intein splicing. inhibition, % (no concentration beside the values). 0.75% of 290,000 active. Protein RecA (Mycobacterium tuberculosis (strain ATCC 25618 / H37Rv)), P9WHJ3; in the data active means inhibition above about 30%;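 further: 0% = vehicle wells and 100% = reference inhibitor control wells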
3CLpro inhibitor = SARS-CoV 3CLpro protease inhibitors, primary screen, biochemical, quenched FRET | Replicase polyprotein 1ab (Severe acute respiratory syndrome coronavirus), P0C6X7 | recombinant SARS-CoV 3CLpro, quenched FRET peptide cleavage | inhibition, % at 6 µM | 0.14% of 290,000 active | AID 1706, 2009; in the data active means inhibition above about 12%
Mtb FBA confirm = M. tuberculosis aldolase blockers, biochemical, fluorescence, strain H37Rv, confirmation; purified M. tuberculosis FBA, fluorescence read-out; inhibition, % at 1 µM; shares compounds with FBA Mtb inh; AID 651616, 2012; 78% of 5,600 active;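 further: 0% = vehicle wells and 100% = reference inhibitor wells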
GDH-TPI counter-2 = GDH-TPI coupling enzyme inhibitors, artefact control for M. tuberculosis FBA inhibitor project, biochemical, fluorescence, high throughput; GDH-TPI coupled enzyme counterscreen; AID 652141, 2013; shares compounds with FBA Mtb inh; inhibition, % at 1 µM; 81% of 5,600 active; in the data active means inhibition above about 10%
GDH-TPI DR = GDH-TPI coupling enzyme inhibitors, dose response, artefact control for M. tuberculosis FBA inhibitor project, biochemical, fluorescence, IC50; shares compounds with FBA Mtb inh; GDH-TPI coupled enzyme assay, artifact counterscreen; IC50, µM; 79% of 170 active; AID 652145, 2013; call rule not given here
The depositor's hits bear a star; / = not tested or not shown; + = active, no number. Rows were chosen to be rich in hits. Some 4.7% of all compounds tested hit in one or more screens of this group. Unless noted, no stated cut-off is given here; in the data, active means inhibition above about 27%; inactive means the rest.

SMILES | DUSP3 inh | CCHFV vOTU inh | FBA Mtb inh | GDH-TPI counter-1 | RecA intein inh | 3CLpro inhibitor | Mtb FBA confirm | GDH-TPI counter-2 | others
COc1cc(OC)cc(C(=O)NCC(=O)OC2CCCCC2=O)c1 (stereo unspecified) | / | 0.1 | 2.0 | 8.4 | / | / | / | /
CCCCn1c(N)c(N(CCOC)C(=O)COC(=O)CCOc2ccccc2C)c(=O)[nH]c1=O | / | 4.6 | 2.6 | 4.9 | -2.1 | / | / | /
COC(=O)C(Cc1ccccc1)NC(=O)c1cc(=O)[nH]c2ccccc12 (stereo unspecified) | 29.7 | 2.2 | 6.8 | 4.3 | 1.7 | -1.0 | / | /
CC(=O)Nc1ccc(S(=O)(=O)Nc2cccc(-c3nc4ccccc4o3)c2)cc1 | 19.6 | 0.5 | 55.2* | 3.5 | -3.0 | 6.4 | 57.7* | 53.0*
CCN(CC)CCCN(Cc1cc2cc3c(cc2[nH]c1=O)OCO3)C(=S)NCCCOC | 49.1 | -30.4 | 40.5* | 34.1* | -2.1 | -5.0 | + | 173.2*
Cc1c(OCc2ccc(C(=O)O)o2)ccc2c3c(c(=O)oc12)CCC3 | 25.8 | -26.3 | 71.9* | 12.4 | -1.3 | 0.6 | 27.7* | 24.7*
O=C(Nc1ccccc1C(F)(F)F)OC1CC2CC1[C@H]1CCCCN1C2 (stereo partly specified) | / | -6.7 | / | / | / | / | / | /
C[C@H](O)[C@@H]1C(=O)N2CCc3c([nH]c4ccccc34)[C@@H]2C[C@@H]1N(C)C(=O)Nc1cccc2ccccc12 | / | -92.4 | 73.8* | / | / | / | 26.7 | 24.1*
COC(=O)[C@]12C[C@H](CC(=O)NCc3cccs3)C(=O)N(Cc3cccc4ccccc34)C1=C[C@H](C1CCCC1)O[C@@H]2C | / | 9.2 | / | / | / | / | / | /
O=C(NCCCN1CCOCC1)c1cc2c(=O)[nH]c3ccccc3c2s1 | 8.7 | -44.4 | 88.4* | 20.9 | -5.2 | -4.3 | 35.9* | 24.0*
COC1(OC)N=C(N)C2(C#N)C(c3ccccc3)NC(C)=CC12C#N (stereo unspecified) | 3.0 | -35.1 | 61.6* | -2.0 | -8.6 | 3.3 | + | +
CCCCn1c(=O)[nH]c(=O)c2c(C(=O)OCC)cc(-c3cccs3)nc21 | 20.4 | -52.4 | 69.3* | 4.5 | -4.8 | 6.3 | 11.9 | 7.5 | GDH-TPI DR=1.26*
c1ccc(Nc2ccc(-n3ccnc3)nn2)cc1 | 19.7 | 0.9 | 69.0* | 5.3 | 2.6 | 0.3 | 126.9* | 139.8*
C/C=C(/C)C(=O)O[C@@H]1Cc2c(ccc3ccc(=O)oc23)OC1(C)C | / | -19.0 | 45.1* | 14.8 | / | / | 68.4* | 42.5*
CC(=O)Nc1cnc(-c2ccccc2C(C)=O)cn1 | / | -7.0 | 0.4 | 7.1 | / | / | / | /
O=C(NC1CCCCC1)C1CCC(=O)N(Cc2cccc(C(F)(F)F)c2)C1 (stereo unspecified) | 32.2 | -2.1 | 1.2 | 4.1 | -4.2 | -2.7 | / | /
Cc1cc(=O)[nH]c2nc3ccccc3n12 | / | -14.3 | 47.3* | 15.9 | / | / | 75.6* | 59.7*
Cc1nc2cc(NC(=O)N3CCN(c4ccccn4)CC3)ccc2o1 | 3.6 | -8.8 | 6.1 | 13.9 | -2.8 | -1.1 | / | /
COC(=O)Cc1c(C)c2ccc(OC3CCCCC3=O)cc2oc1=O (stereo unspecified) | 23.6 | -57.5 | 103.2* | 13.3 | -3.5 | -1.7 | 139.9* | 144.4*
O=C(O)c1ccccc1C(=O)c1cccs1 | 18.2 | -13.6 | 1.2 | -0.5 | 0.0 | -0.8 | / | /
COc1cc(OC)cc(C(=O)N2CCN(c3ccc(N4CCOCC4)nn3)CC2)c1 | / | -58.4 | 28.0* | 12.0 | -6.5 | / | -2.9 | -7.9
COc1ccc(OC)c(/C=C/C(=O)N(C)CC(=O)Nc2cc(C)ccc2C)c1 | 2.9 | -62.4 | 28.7* | 6.6 | -29.7 | 1.7 | 34.0* | 28.8*
CCOC(=O)c1nn(-c2ccc(Cl)cc2)c2nc(CC)c(C#N)c(=O)n12 | 16.1 | -3.5 | 37.2* | 20.6 | -1.0 | -2.6 | 1.0 | 1.1
CCCCC[n+]1cccc2c3ccccc3ccc21 | 10.8 | -100.7 | 100.4* | 8.7 | -1.0 | 4.2 | 85.2* | 60.8*
COc1ccc2c(c1)cc(C(=O)O)n2C | -0.2 | -8.1 | 64.5* | 6.2 | / | -3.3 | + | +
SMILES | DUSP3 inh | CCHFV vOTU inh | FBA Mtb inh | GDH-TPI counter-1 | RecA intein inh | 3CLpro inhibitor | Mtb FBA confirm | GDH-TPI counter-2 | others
O=C1N2CCCCC1(Sc1ccccc1)CCC2 (stereo unspecified) | / | 7.9 | / | / | / | / | / | /
COc1ccc2[nH]c3c(=O)n4c(nc3c2c1)SCC4 | -1.8 | -47.1 | 49.7* | 7.6 | -3.5 | 0.3 | 12.5 | 9.7
Cc1cc(S(=O)(=O)NCc2ccc3c(c2)OCO3)ccc1F | 19.3 | -8.8 | 87.3* | 6.6 | 1.0 | 3.8 | 74.2* | 96.4*
CCCCN(C(=O)NC(=O)C1=C(N2CCOCC2)/C(=C/c2ccccc2)CC1)S(C)(=O)=O | 19.4 | -32.5 | 44.0* | 20.4 | -12.0 | -5.6 | 127.8* | 82.8*
Cc1cc(C)c2nc(-c3ccncc3)cc(C(=O)N3CCN(Cc4ccccc4Cl)CC3)c2c1 | 18.7 | 19.2 | 0.4 | 4.2 | 19.6 | -5.3 | / | /
CC(Oc1ccc2c3c(c(=O)oc2c1)CCC3)C(=O)N[C@@H](Cc1ccccc1)C(=O)O (stereo partly specified) | 24.7 | 3.6 | 22.7 | 11.8 | / | -3.3 | / | /
CCOC(=O)C1=C(C(=O)OCC)C2N(Cc3ccc(Br)cc3)c3ccccc3[C@@]23C[C@@H](C(=O)OC)N(S(=O)(=O)c2ccc(Br)cc2)C3=N1 (stereo partly specified) | / | 0.2 | / | / | / | / | / | /
Clc1ccccc1-c1nnc(-c2cccnc2)o1 | 33.6 | 3.5 | 1.5 | -4.3 | 0.9 | 0.1 | / | /
O=c1cc(C(F)(F)F)[nH]c2ccc(OC(F)(F)F)cc12 | -6.7 | -3.6 | 25.7 | 10.0 | -1.7 | 4.8 | / | /
Cc1nnsc1-c1nc2ccccc2[nH]1 | -1.9 | -55.6 | 81.3* | 12.9 | -1.8 | 2.1 | 16.8 | 3.2
Cc1ccc(-c2nc(Nc3cccc(O)c3)c3ccccc3n2)cc1 | / | -0.1 | -1.1 | 6.0 | 4.1 | -0.6 | / | /
Cc1ccc(NC(=O)C2CCCN(S(=O)(=O)c3c(C)noc3C)C2)c(Br)c1 (stereo unspecified) | -15.7 | -2.2 | 2.7 | 8.3 | -2.3 | 7.8 | / | /
CCC(=O)Nc1c2c(nn1-c1ccccc1C)CSC2 | 13.3 | -13.6 | -2.0 | -3.4 | -0.1 | -4.5 | / | /
O=C(c1ccco1)N1CCN(C(=O)c2oc(=O)c3ccccc3c2-c2ccccc2)CC1 | 0.4 | -7.3 | 0.1 | 8.9 | 0.6 | 0.1 | / | /
OCCn1nc2c3ccccc3nc-2n(-c2ccccc2)c1=S | 39.8 | -14.8 | 30.7* | 2.2 | -1.8 | -5.7 | 135.6* | 116.4*
O=C(N/N=C1\CCCc2ccccc21)c1cccc(Br)c1 | 8.5 | -0.8 | -0.2 | 0.3 | 5.0 | -0.1 | / | /
